In PubChem BioAssay (NCI):
About 83,000 compounds went through this panel and 20% of them were active in at least one assay; those are over-represented in the sample as a whole.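 Testing used 96-well plates and a 48-hour single-concentration exposure. Example: -40 means 40% of the starting cells died.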 A number with no mark means an inactive call. The source made the active and inactive calls. How the source made its calls: active means growth percent below 10; inactive means the rest.

Experiments:
Assay in all cases: NCI-60 one-dose screen, 48 h (100 = growth as untreated, 0 = no growth, -100 = all killed)
Settings in all cases: 10 µM unless noted
[1] = test system: DU-145 prostate
[2] = test system: K-562 leukemia
[3] = test system: MALME-3M melanoma
[4] = test system: MDA-MB-231 breast
[5] = test system: RXF 393 renal
[6] = test system: SF-268 CNS
[7] = test system: SF-295 CNS
[8] = test system: SF-539 CNS
[9] = test system: UACC-257 melanoma
[10] = test system: M14 melanoma
[11] = test system: HCT-15 colon
[12] = test system: HT29 colon
[13] = test system: SNB-75 CNS
[14] = test system: SNB-19 CNS
[15] = test system: U251 CNS
[16] = test system: PC-3 prostate
[17] = test system: SK-MEL-5 melanoma
[18] = test system: UACC-62 melanoma
[19] = test system: SK-MEL-28 melanoma
[20] = test system: LOX IMVI melanoma

Row | Structure (SMILES) | growth [1] | growth [2] | growth [3] | growth [4] | growth [5] | growth [6] | growth [7] | growth [8] | growth [9] | growth [10] | growth [11] | growth [12] | growth [13] | growth [14] | growth [15] | growth [16] | growth [17] | growth [18] | growth [19] | growth [20]
1 | O=C(CCl)N1c2cccc3cccc(c23)N(C(=O)CCl)C1c1cn(-c2ccccc2)nc1-c1cccc([N+](=O)[O-])c1 | 98% | 33.3% | 108% | 85.7% | 99.9% | 99.4% | 103% | 96.5% | 103% | 84.8% | 85.6% | 44.9% | 85.1% | 97.3% | 85% | 97.1% | 98.9% | 86.8% | 106% | 
2 | Cn1c(NCCc2ccc(O)c(O)c2)nc2c1c(=O)n(Cc1ccc(Cl)cc1)c(=O)n2C | 87.3% | 77.1% | 82.3% | 52.3% | 73.2% | 72.4% | 103% | 82.7% | 117% | 78.8% | 40.7% | 101% | 57.1% | 93% | 104% | 60% | 75.3% | 82.7% | 86% | 
3 | CCNCCNc1cc(-c2cccc(C(F)(F)F)c2)c(C#N)c2nc3ccccc3n12 | -74.9% (active) | -65.8% (active) | -77.3% (active) | -66.2% (active) | -85.6% (active) | -73.8% (active) | -82.3% (active) | -88.7% (active) | -84.4% (active) | -89.3% (active) | -91.4% (active) | -82.5% (active) | -89.3% (active) | -20.3% (active) | -88.7% (active) | -59% (active) | -96.1% (active) |  | -81.9% (active) | -85.7% (active)
4 | N#Cc1c(-c2ccccc2)nc(SCC2CO2)nc1N1CCOCC1 (configuration not stated) | 87.5% | 97.4% | 25.7% | 71.4% | 31.5% | 69.7% | 9.14% (active) | 85.6% | 69.2% | 84% | 74.2% | 74% | 34.1% | 60.9% | 75.3% | 36.1% | 84.9% |  | 64.7% | 76.6%
5 | C=C(CNCCc1ccc(O)cc1)[C@@H]1CC[C@]2(COC3CCCCO3)CC[C@]3(C)[C@H](CC[C@@H]4[C@@]5(C)CCC(NCCO)C(C)(C)[C@@H]5CC[C@]43C)[C@@H]12 (some centres not stated) | -91.9% (active) | -66.1% (active) | -86.4% (active) | -94.3% (active) | -88.9% (active) | -87.9% (active) | -82.4% (active) | -91.9% (active) | -85.6% (active) | -86.8% (active) | -93.5% (active) | -90.3% (active) | -17.6% (active) | -93.9% (active) | -95% (active) | -92.6% (active) | -95.4% (active) | -85.9% (active) | -94.4% (active) | 
6 | Clc1ccc2c(NCCCN3CCN(c4nc(N5CCOCC5)nc5ccccc45)CC3)ccnc2c1 | 27.1% | -46.2% (active) | -82% (active) | -34.5% (active) | -76.6% (active) | 46.7% | -46.7% (active) | -82.7% (active) | -68.3% (active) | -80.3% (active) | -32.8% (active) | -19.2% (active) | 89.4% | 21.7% | -14.3% (active) | 37.5% | -96.8% (active) | -33.1% (active) | -85% (active) | 
7 | CN(C)c1ccc2cc(-c3ccc(Cl)c(Cl)c3)c(N)nc2c1 | 56.2% | 12.1% | 29.8% | 63.1% | 63% | 50.1% | 11.9% | 48.5% | 21.3% | 25.5% | 32.1% | 2.59% (active) | 63.3% | 63.6% | 31.1% | 27.6% | -58.8% (active) | 57.2% | 47.4% | 
8 | Cc1cc(N(CCCNc2ccnc3cc(Cl)ccc23)Cc2ccccn2)nc(N2CCCC2)n1 | 91.2% | 9.27% (active) | 70.9% | 56.2% | 54.9% | 67.3% | 75.5% | 52.3% | 81.6% | 93.7% | 48.3% | 44% | 75.4% | 91.2% | 74.8% | 50.5% | 65.6% | 95.1% | 88% | 
